High-throughput results from PubChem.
Shown are actives, neighbours in structure and some others; about 3.1% of the full set was active somewhere.
S-ASM inh – blocks human secretory acid sphingomyelinase. placental ASM, HMU-PC fluorogenic substrate, 60 min. Potency, µM (top dose mostly 57.5 µM), inactives show at the highest dose activity change, negative = inhibition, actives largely listed as inhibitors. 0.006% of 340,000 active. AID 504937
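Steps: dispense placental human ASM, pin compound, wait 10 min at room temperature, add HMU-PC0 substrate at 9 uM final, incubate 60 min at 37 °C, add stop solution raising pH to 10, read fluorescence.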
Tb PFK inh – T. brucei PFK enzyme inhibition | AID 485367 | O15648 | T. brucei PFK, ADP-Glo luminescence | 0.17% of 330,000 active | Potency, µM (titrated, usually from 57.5 µM), for the others: at the top dose activity, negative = inhibition, usual class: inhibitors;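 also: 0% = uninhibited 1x PFK enzyme wells and -100% = no-enzyme wells; nearly all actives have a fitted effect of over 60% in size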
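Activity is normalized to no-enzyme wells (full inhibition) and 1.25 nM enzyme wells (no inhibition). Reaction: 0.5 mM F6P, 0.1 mM ATP, 45 min RT, ADP-Glo luminescence; concentration-response curves fitted and classed by quality.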
Pin1 inhibitor – blocks the human prolyl isomerase Pin1; Q13526; Potency, µM (highest dose often 115 µM), inactives show top-dose activity, negative = inhibition, usual class: inhibitors; 0.009% of 390,000 active; AID 504891; Pin1 FP peptide displacement, HiFluor488, 10 min; active = well fitted inhibition curve with a large enough effect in the polarisation, with a control signal flat, not every such curve was filed as active; inconclusive = small, poorly fitted or top-dose-only effect, or effect the other way, or a change in a side signal; inactive = no such curve, though single readings can be large or run the other way; the % refers to the polarisation; also: % is scaled to controls: 0 for no effect and ±100 for the full control effect
Target sequence (Q13526 whole entry, looked up): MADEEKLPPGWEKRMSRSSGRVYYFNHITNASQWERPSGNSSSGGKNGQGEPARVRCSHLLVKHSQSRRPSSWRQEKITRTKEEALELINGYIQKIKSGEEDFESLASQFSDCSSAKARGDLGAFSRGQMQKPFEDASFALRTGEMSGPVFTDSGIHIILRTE
TDP1 block – inhibitors of human tyrosyl-DNA phosphodiesterase TDP1; Potency, µM (series often up to 130 µM), inactives show at the highest dose activity change, negative = inhibition, most hits filed as inhibitors; recombinant TDP1, AlphaScreen DNA substrate cleavage; 0.28% of 350,000 active; Q9NUW8; also: % is scaled to controls: 0 for no effect and ±100 for the full control effect; nearly all actives have a fitted effect of over 40% in size
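E. coli-derived human Tdp1, 1 nM final. Cpd preinc 15 min RT; substrate 15 nM final, 5 min RT; AS bead mix 10 ug/ml final, 10 min RT. Signal loss = tyrosine-FITC cleavage. No-enzyme wells = max signal.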
PLK1 PBD inh – blocks phosphopeptide binding to human PLK1 polo-box domain; P53350; Plk1 PBD binding of FITC phosphopeptide, fluorescence polarization; Potency, µM, for inactives: max response, negative = inhibition, usual class: inhibitors; 2.8% of 360,000 active; also: series mostly up to about 57 µM; % is scaled to controls: 0 for no effect and ±100 for the full control effect; nearly all actives have a fitted effect of over 65% in size
VDR inh – blocks the human vitamin D receptor; VDR-SRC2-3 peptide fluorescence polarization, 2 h; Potency, µM, without a hit: max response, negative = inhibition, actives largely listed as inhibitors; 0.93% of 400,000 active; also: % is scaled to controls: 0 for no effect and ±100 for the full control effect
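Two reagent solutions held at 4 deg C in the dark were dispensed, compounds pinned at 23 nl, and the mixture incubated 2 h at room temperature. Read-out: fluorescence polarization of VDR–SRC2-3 peptide binding.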
* = called active by the depositor; ? = inconclusive; nt = no result given; ! = not confirmed by another sample. Unless noted, calls follow the shape of the dose curve; as a rule, active = well fitted curve in the direction sought with a large enough effect; inconclusive = small, poorly fitted or top-dose-only effect, or another doubt; inactive = no such curve, though single readings can be large; an effect the other way counts as inactive or inconclusive. Potency is read from the fitted curve at half-maximal effect.

SMILES	S-ASM inh	Tb PFK inh	Pin1 inhibitor	TDP1 block	PLK1 PBD inh	VDR inh
Cc1nc2ccc(S(=O)(=O)NC(C(=O)N3CCCC3)C(C)C)cc2s1 (stereo unspecified)	4%	-3%	-2%	5%	30µM*	-30%
Cc1cc2c(s1)c1cnn(Cc3ccccc3Br)c(=O)c1n2C	nt	nt	0%	nt	nt	nt
Cc1nn(-c2ccccc2)c(Cl)c1/C=N/Nc1ccc(S(=O)(=O)Nc2ccccc2C(=O)O)cc1[N+](=O)[O-]	?	6%	nt	1%	27µM*	79µM*
NC(CO)C(=O)NNCc1ccc(O)c(O)c1O (stereo unspecified)	-2%	-16%	-8%	?	6.7µM*	45µM*!
COc1cc(C2CC(=O)N3CN(c4ccccc4C)CSC3=C2C#N)cc(OC)c1OC (stereo unspecified)	nt	-16%	nt	0%	nt	nt
Cc1cc(C)c[n+](CC(=O)c2ccc(-c3ccccc3)cc2)c1	5%	-4%	-1%	-2%	-9%	-20%
CCOC(=O)C(Cc1ccccc1)NC(=O)CCc1c(C)nc2nc(C)nn2c1C (stereo unspecified)	-4%	1%	0%	2%	27µM*	?
CC(C)CNc1ncnc2oc(-c3ccco3)c(-c3ccco3)c12	nt	nt	27%	7%	nt	-29%
CCc1nn2c(=O)cc(COc3cccc(NC(=O)c4ccco4)c3)nc2s1	1%	-26%	?	50µM*	27µM*	?
C=C(C(=O)c1ccccc1)C(C)CC(=O)c1ccccc1 (stereo unspecified)	0%	5%	0%	-11%	-8%	79µM*
COc1ccc(CCN2C(=O)CC(Cc3ccc(C)cc3)C2=O)cc1OC (stereo unspecified)	-2%	0%	-1%	0%	12µM*	?
Cc1nc(SCC(=O)NCc2ccco2)c2c(C)c(C)sc2n1	0%	0%	9%	1%	-19%	1%
Cc1ccc2nc(SCC(=O)N(CC(C)C)c3c(N)n(CC(C)C)c(=O)[nH]c3=O)[nH]c2c1	49%	-5%	-14%	5%	-5%	-5%
O=C(NC1CCCCC1)C(c1cccs1)N(C(=O)c1ccccn1)c1ccccc1 (stereo unspecified)	-1%	-3%	1%	3%	-23%	-1%
Cc1ccc(C(=O)N/C(=C\c2cn(S(=O)(=O)N(C)C)c3ccccc23)C(=O)NCCCn2ccnc2)cc1	2%	2%	0%	9%	30µM*	-19%
CC1CCC(NC(=O)CCS(=O)(=O)c2ccc3c(c2)CC(C)N3C(=O)C2CC2)CC1 (stereo unspecified)	-2%	3%	4%	5%	30µM*	-9%
Cc1c(N2C(=O)/C(=C\C3CC=CCC3)SC2=S)c(=O)n(-c2ccccc2)n1C (stereo unspecified)	0%	1%	1%	-3%	?	50µM*
COC(=O)c1ccc(CN(c2ccc(C)cc2)S(=O)(=O)c2ccc3c(c2)OCCO3)o1	0%	4%	3%	6%	3µM*	-19%
COc1ccc(NC(=O)c2cccc3c2C(=O)N(C2CCCCC2)C3)cc1	-20%	-3%	29%	1%	5%	27%
COc1ccc(OC)c2c(=S)c3ccccc3[nH]c12	nt	nt	nt	nt	nt	4.5µM*
COc1cccc(-c2nc(CS(=O)(=O)CC(=O)NC3CCCC3)c(C)o2)c1	0%	2%	-7%	12%	-8%	19%
Oc1ccc(C(=S)N2CCCC2)cc1	2%	-12%	-8%	2%	24µM*	?
COCCNC(=S)NNc1cccc(C(=O)O)c1	1%	1%	3%	-1%	21µM*	?
COc1ccc(Cl)cc1NC(=O)CSc1nc(-c2ccccc2)c2ccccc2n1	nt	nt	5%	0%	nt	8%
COc1ccc(Br)cc1C1CC(=O)N2CN(Cc3ccccc3)CSC2=C1C#N (stereo unspecified)	-3%	1%	0%	4%	?	71µM*
FC(F)(F)c1ccccc1-c1cncnc1NCCN1CCOCC1	nt	nt	nt	nt	nt	45µM*
Cc1ccc(-n2cc(C(=O)c3ccc4ccccc4c3O)cn2)cc1	5%	0%	14%	-1%	2%	24%
Cc1ccc(N(Cc2cc3ccc(C)cc3[nH]c2=O)C(=O)c2ccco2)cc1	-1%	5%	23%	nt	27µM*	?
